Laboratory results taken from PubChem BioAssay (NCATS).
Inconclusive results are not listed. Entries that show only a call come without a potency. The source made the active and inactive calls. Calls come from the whole dose curve; as a rule, active = well fitted inhibition curve with a large enough effect; inconclusive = small, poorly fitted or top-dose-only effect; inactive = flat fitted curve, though single readings scatter.

What was measured:
Assay in all cases: qHTS profiling for inhibitors of Plasmodium falciparum proliferation (AID 504749); note: nearly all actives have a fitted effect of over 60% in size
Conditions in all cases: P. falciparum in erythrocytes, SYBR Green DNA, 72 h; series mostly up to 28.7 µM
[1] = tested on: 7G8
Outline: (§1)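 P. falciparum-infected erythrocytes (0.3% parasitemia, 2.5% hematocrit) incubated with compound 72 h at 37 C, 5% CO2. Parasite DNA detected by SYBR Green after lysis, overnight at room temperature; normalised to 0.29 uM artemisinin and DMSO.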

[2] = tested on: CP201
Outline: as §1

[3] = tested on: CP203
Outline: as §1

[4] = tested on: CP215
Outline: as §1

[5] = tested on: CP247
Outline: as §1

[6] = tested on: CP260
Outline: as §1

[7] = tested on: CP266
Outline: as §1

[8] = tested on: CP291
Outline: as §1

[9] = tested on: CP297
Outline: as §1

[10] = tested on: CP325
Outline: as §1

[11] = tested on: DIV30
Outline: as §1

[12] = tested on: P93_24
Outline: as §1

[13] = tested on: PAD
Outline: as §1

[14] = tested on: CP335
Outline: as §1

[15] = tested on: GB4
Outline: as §1

[16] = tested on: ICS
Outline: as §1

[17] = tested on: DIV14
Outline: as §1

[18] = tested on: DIV17
Outline: as §1

[19] = tested on: PC26
Outline: as §1

[20] = tested on: ATS95
Outline: as §1
Potency is the fitted concentration of half-maximal effect.

Row | SMILES | Potency [1] | Potency [2] | Potency [3] | Potency [4] | Potency [5] | Potency [6] | Potency [7] | Potency [8] | Potency [9] | Potency [10] | Potency [11] | Potency [12] | Potency [13] | Potency [14] | Potency [15] | Potency [16] | Potency [17] | Potency [18] | Potency [19] | Potency [20]
1 | CC1OC(OC2C(O)CC(OC3C(O)CC(OC4CCC5(C)C(CCC6C5CCC5(C)C(C7=CC(=O)OC7)CCC65O)C4)OC3C)OC2C)CC(O)C1O (stereo not given) | 12600 nM (active) | inactive | inactive | inactive | inactive | inactive | inactive | inactive | inactive | inactive | inactive | inactive | inactive |  |  |  |  |  |  | 
2 | Nc1nc2[nH]cc(CCc3ccc(C(=O)NC(CCC(=O)O)C(=O)O)cc3)c2c(=O)[nH]1 (stereo not given) | 3980 nM (active) |  |  | 601 nM (active) | 199 nM (active) | 126 nM (active) |  |  | 239 nM (active) |  |  |  | 224 nM (active) | 135 nM (active) | 84.9 nM (active) | 10000 nM (active) |  |  |  | 
3 | CC(=O)CC(c1ccccc1)C1C(=O)Oc2ccccc2C1=O (stereo not given) | inactive | inactive | inactive | inactive | inactive | inactive | inactive | inactive | inactive | inactive | inactive | inactive | inactive | inactive | inactive | inactive | inactive | inactive | inactive | 
4 | N#C/C(=C1/SCC(c2ccccc2Cl)S1)n1ccnc1 (stereo not given) | 10000 nM (active) | inactive | inactive |  | inactive | inactive |  | inactive |  | inactive | inactive |  |  | inactive |  |  |  | inactive |  | 
5 | C/C(=C(/CCOC(=O)C(C)C)SS/C(CCOC(=O)C(C)C)=C(\C)N(C=O)Cc1cnc(C)nc1N)N(C=O)Cc1cnc(C)nc1N | inactive | inactive | inactive | inactive | inactive | inactive | inactive | inactive | inactive | inactive | inactive | inactive | inactive | inactive |  | inactive | inactive | inactive | inactive | inactive
6 | C#C[C@]1(O)CC[C@H]2[C@H]3[C@H](CC[C@@]21C)C1=C(CC(=O)CC1)C[C@@H]3C |  | inactive | inactive | inactive |  | inactive | inactive | inactive | inactive | inactive |  | inactive | inactive | inactive | inactive |  | inactive |  | inactive | inactive
